Article PMC5540273 (PLoS ONE, 2017)

Assays:
Settings in all cases: concentration: 1 μM,replicates: in singlicate; n = 1
[1] = system: T1, RSK4(Kin.Dom.1-N-terminal)
T1 construct: gene RPS6KA6

[2] = system: T2, RSK4(Kin.Dom.2-C-terminal)
T2 construct: gene RPS6KA6

S6K1 = system: S6K1
SBK1 = system: SBK1
SGK2 = system: SGK2
SGK3 = system: SGK3
SGK = system: SGK
SIK2 = system: SIK2
SIK = system: SIK
SLK = system: SLK
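Also: KINOMEscan kinase panel screen.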

| Compound | %Inh [1] [%] | %Inh [2] [%] | %Inh (S6K1) [%] | %Inh (SBK1) [%] | %Inh (SGK2) [%] | %Inh (SGK3) [%] | %Inh (SGK) [%] | %Inh (SIK2) [%] | %Inh (SIK) [%] | %Inh (SLK) [%] |
| --- | --- | --- | --- | --- | --- | --- | --- | --- | --- | --- |
| Cc1cccc(-c2nc(Nc3ccncc3)c3sccc3n2)n1 [GW869641] | 41 | 37 | 13 | 58 | 11 | 27 | 24 | 0 | 7 | 57 |
| C[C@@H]1CNc2c(sc3ccc4nc(-c5ccc(O)cc5)ccc4c23)C(=O)N1 | 80 | 8 | 6 | 32 | 8 | 24 | 20 | 16 | 20 | 0 |
| Cc1ccc(Nc2ccnc(Nc3ccc4c(c3)CS(=O)(=O)C4)n2)cc1O.Cl [GW579362] | 0 | 35 | 1 | 55 | 0 | 9 | 0 | 60 | 58 | 99.2 |
| OCCn1cc(-c2cnc3nnn(Cc4ccc5ncccc5c4)c3n2)cn1 | 0 | 1 | 0 | 0 | 0 | 15 | 0 | 0 | 0 | 0 |
| CCCC(=O)Nc1n[nH]c2ncccc12 [SB-601436] | 0 | 0 | 0 | 2 | 17 | 10 | 7 | 0 | 0 | 0 |
| c1ccc(Oc2ccc(Nc3ccnc4ccc(-c5ccccn5)cc34)cc2)cc1 [GW407034] | 4 | 14 | 2 | 60 | 0 | 0 | 0 | 0 | 0 | 10 |
| COc1cccc(CNC(=O)NC2CCN(c3ccnc(Nc4cc(OC)c(OC)c(OC)c4)n3)C2)c1 (stereo not shown) [GSK1379765] | 7 | 3 | 14 | 19 | 4 | 2 | 0 | 0 | 0 | 30 |
| CSc1nccc(-c2c(-c3ccc(F)cc3)ncn2CCCN2CCOCC2)n1.Cl [SB-217146] | 18 | 21 | 17 | 6 | 0 | 13 | 10 | 0 | 0 | 0 |
| Cn1ccc2ncnc(Oc3ccc(NC(=O)Nc4cncc(C(F)(F)F)c4)c(Cl)c3)c21 | 0 | 12 | 0 | 0 | 0 | 0 | 0 | 0 | 0 | 20 |
| CCn1c(-c2nonc2N)nc2cncc(CNC3CCNCC3)c21.Cl [SB-747651] | 10 | 25 | 60 | 25 | 7 | 43 | 0 | 0 | 0 | 9 |
| COc1cccc(C2=C(Nc3cccc(Cl)c3)C(=O)NC2=O)c1 [SB-341556] | 43 | 76 | 23 | 19 | 0 | 9 | 3 | 99.9 | 0 | 92.2 |
| CCOC(=O)N1CCC(n2cnc(-c3ccc(F)cc3)c2-c2ccnc(N)n2)CC1 [SB-219952] | 9 | 65 | 22 | 0 | 33 | 6 | 17 | 0 | 0 | 0 |
| Cl.Cl.NC[C@H](CC1CCCCC1)NC(=O)c1ccc(-c2ccnc3[nH]ccc23)s1 [GSK1581428] | 84 | 12 | 93 | 88 | 79 | 92.9 | 80 | 16 | 11 | 75 |
| CN(c1ccc2c(c1)nc(NCc1ccc(F)cc1)n2C)c1ccnc(Nc2ccc(CS(C)(=O)=O)cc2)n1.Cl [GW813244] | 16 | 0 | 11 | 10 | 18 | 0 | 17 | 39 | 0 | 61 |
| FC(F)(F)c1cc(Br)cc(Nc2nccc(-c3cnn4ncccc34)n2)c1 [GW810578] | 13 | 0 | 4 | 0 | 0 | 17 | 2 | 0 | 14 | 13 |
| CNC(=O)c1ccccc1Nc1nc(Nc2cccc(CS(C)(=O)=O)c2)ncc1C.O=CO [GSK1520489] | 99.6 | 49 | 85 | 90 | 14 | 42 | 71 | 95 | 99.6 | 99.9 |
| CS(=O)c1ccc(-c2coc3ccc(-c4n[nH]c(=O)o4)cc23)cc1 (stereo not shown) | 6 | 27 | 3 | 85 | 12 | 15 | 31 | 11 | 2 | 9 |

| Compound | %Inh [1] [%] | %Inh [2] [%] | %Inh (S6K1) [%] | %Inh (SBK1) [%] | %Inh (SGK2) [%] | %Inh (SGK3) [%] | %Inh (SGK) [%] | %Inh (SIK2) [%] | %Inh (SIK) [%] | %Inh (SLK) [%] |
| --- | --- | --- | --- | --- | --- | --- | --- | --- | --- | --- |
| CC(C)c1nc(-c2cccc(NS(=O)(=O)c3ccccc3)c2)c(-c2ccnc(Nc3ccc4c(c3)CN(C)CC4)n2)s1 [GSK1649598] | 0 | 46 | 66 | 43 | 35 | 53 | 77 | 87 | 99.6 | 88 |
| COc1ccc(Nc2nccc(N3CCC(NC(=O)c4cccc(C#N)c4)C3)n2)cc1 (stereo not shown) [GSK1379730] | 0 | 0 | 0 | 6 | 0 | 0 | 0 | 0 | 18 | 30 |
| CS(=O)(=O)c1cccc(CNc2nc(Nc3ccc4c(c3)[C@@H]3C[C@@H]4CNC3=O)ncc2C(F)(F)F)c1 | 73 | 5 | 0 | 81 | 0 | 25 | 43 | 47 | 45 | 98.2 |
| COc1cc2nccc(Nc3ccc(Oc4ccccc4)cc3)c2cc1OC.Cl [GI261656] | 0 | 9 | 0 | 0 | 0 | 0 | 0 | 0 | 0 | 26 |
| O=C(Nc1ccc(Oc2ccc3nc(NC(=O)C4CC4)cn3n2)c(F)c1)c1cccn(-c2ccccc2)c1=O | 0 | 0 | 0 | 0 | 0 | 0 | 0 | 8 | 59 | 0 |
| N#Cc1cccc(C(=O)NC2CCN(c3ccnc(Nc4ccc(F)cc4)n3)C2)c1 (stereo not shown) [GSK1379708] | 0 | 0 | 1 | 2 | 5 | 0 | 0 | 0 | 7 | 16 |
| CC(=O)Nc1nc2cnc(Nc3cc(NC(=O)c4cccc(CC(C)(C)C#N)c4)ccc3C)nc2s1 | 25 | 0 | 0 | 52 | 0 | 0 | 4 | 0 | 24 | 1 |
| Cl.Nc1n[nH]c2cc(-c3ccccn3)ccc12 [GSK2189892] | 3 | 0 | 0 | 28 | 0 | 0 | 0 | 0 | 0 | 14 |
| C[C@@H](Oc1cc(-n2cnc3ccc(-c4ccncc4)cc32)sc1C(N)=O)c1ccccc1Cl [GSK483724] | 12 | 0 | 0 | 6 | 14 | 0 | 7 | 0 | 11 | 95.5 |
| Cn1ccc2ncnc(Oc3ccc(NC(=O)Nc4ccnc(C(F)(F)F)c4)c(Cl)c3)c21 | 0 | 2 | 0 | 0 | 10 | 0 | 9 | 8 | 4 | 10 |
| Cl.c1ccc(Oc2ccc(Nc3ccnc4cc(-c5ccc(CN6CCNCC6)o5)ccc34)cc2)nc1 [GW567142] | 0 | 22 | 0 | 0 | 0 | 0 | 22 | 65 | 97.4 | 19 |
| C[C@@H]1CNc2c(sc3ccc4nc(-c5ccncc5)ccc4c23)C(=O)N1 | 38 | 21 | 0 | 30 | 0 | 18 | 0 | 0 | 5 | 1 |
| C[C@@H](Oc1cc(-n2cnc3cc(-c4cnn(C)c4)ccc32)sc1C(N)=O)c1ccccc1Cl [GSK580432] | 37 | 7 | 0 | 13 | 5 | 0 | 0 | 74 | 65 | 99.7 |
| O=C(NOCC1CC1)c1cc(Br)c(F)c(F)c1Nc1ccc(I)cc1Cl | 0 | 21 | 19 | 0 | 0 | 0 | 0 | 21 | 0 | 3 |
| CN(c1cccc(CNc2nc(Nc3ccc4c(c3)CC(=O)N4)ncc2C(F)(F)F)c1)S(C)(=O)=O | 77 | 54 | 42 | 48 | 0 | 2 | 31 | 56 | 25 | 33 |
| CN1CCN(CCNc2nc3cc(Oc4ccc(NC(=O)Nc5cc(C(F)(F)F)ccc5F)cc4)ccc3[nH]2)CC1.Cl.Cl [GW768504] | 0 | 0 | 0 | 0 | 0 | 0 | 0 | 0 | 0 | 7 |
| Cn1cc(-c2cccc3c(N)c(C(N)=O)nnc23)cn1 | 22 | 3 | 22 | 19 | 45 | 64 | 78 | 17 | 24 | 0 |
